Structures are written as SMILES. Records with an inconclusive call do not appear. A call without a number means that no potency is given here. Active and inactive are the calls of the source. Calls come from the whole dose curve; as a rule, active = well fitted cell-killing curve with a large enough effect in the repeat runs; inconclusive = weak or mixed curves, or effect the other way; inactive = flat fitted curve, though single readings scatter.
Potency is the fitted concentration of half-maximal effect.

The nature of the assay: qHTS assay to identify small molecule agonists of the estrogen receptor beta (ER-beta) signaling pathway - cell viability counter screen (AID 1259380). Note: nearly all actives have a fitted effect of over 30% in size. The following applies: ER-beta-bla HEK293T viability, CellTiter-Glo luminescence, 16 h; series mostly up to 92.4 µM. Summed up:
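Compounds dissolved in DMSO were pin-transferred onto ER-beta-UAS-bla HEK293T cells that had settled 6 hr, and exposure ran 16 hr at 37C. Following the reporter read, CellTiter-Glo luminescence after 30 min at room temperature indicated cytotoxicity.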
In general terms: Quantitative high-throughput screening tests each substance at several concentrations.
In the case of `O=C(OCC(COC(=O)c1ccccc1)(COC(=O)c1ccccc1)COC(=O)c1ccccc1)c1ccccc1`, the Potency result is “inactive”.

As for `Cc1cc(N)c(S(=O)(=O)O)cc1Cl`, the Potency entry was “inactive”. The figure for `CCN(CC)CCNC(=O)c1c(C)[nH]c(/C=C2\C(=O)Nc3ccc(F)cc32)c1C` is 11.9 µM (active); for `CC(C)(C)c1ccc(C(=O)CCCN2CCC(OC(c3ccccc3)c3ccccc3)CC2)cc1` it is 18.8 µM (active); for `O=c1cc(-c2ccc(O)cc2)oc2cc(O)cc(O)c12` it is “inactive”. For `CO[Si](CCCNc1ccccc1)(OC)OC` the value was “inactive”. `C=C(C)C(=O)OCC(O)COc1ccc(C(C)(C)c2ccc(OCC(O)COC(=O)C(=C)C)cc2)cc1` (stereo not drawn): the Potency was 61.1 µM (active). The figure for `CCCCCCCCCCCC[N+](C)(C)CCCCCCCCCCCC` is 21.7 µM (active); for `CCCCCCCC(=O)[O-].CCCCCCCC(=O)[O-].[Zn+2]` it is “inactive”.

As for `C/C=C(\C)C(=O)OCc1ccccc1`, the Potency result is “inactive”. The entry for `CCN(C(=O)c1cc(C)cc(OC[C@H](C)Nc2ccncc2)c1)C(C)C` is “inactive”. The entry for `O=C(O)c1c(Cl)cccc1Cl` is “inactive”; for `CC(C)(C)c1ccc(C(=O)O)cc1` it is “inactive”; for `Cc1cccc(N(C)C(=S)Oc2ccc3c(c2)C2CCC3C2)c1` (stereo not drawn) it is “inactive”. For `CCN(C(=O)N(CC)c1ccccc1)c1ccccc1`, the Potency result was “inactive”.

For the molecule `O=C(Nc1cccc(Cl)c1)OCC#CCCl`, the Potency was 54.5 µM (active). `CN(C)[C@@H]1C(=O)C(C(N)=O)=C(O)[C@@]2(O)C(=O)C3=C(O)c4c(O)cccc4C[C@H]3C[C@@H]12`: the Potency entry is “inactive”. As for `Oc1cccc2cc3cccc(O)c3c(O)c12`, the Potency result is “inactive”.

The values above are taken from PubChem BioAssay (Tox21).
